# Assay results: PubChem BioAssay (NCATS)
# A number with no mark means an inactive call. The source made the active and inactive calls. How the calls were made is not given here.
# Tested on: HIV-1 nucleocapsid protein NCp7 (binding to TG oligonucleotide)
# Assay: HIV Nucleocapsid (AID 346);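 further: potency is for inhibitors that block NC binding and lower polarization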
# Settings: HIV-1 NC / fluorescein-TGTGTGTG probe, fluorescence polarization
# Procedure, shortened: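 Reagents dispensed (10 nM TG4xF, 100 nM HIV-1 NC), plates spun, compounds pin-transferred, then incubated 1 hr at room temperature before FP imaging. Buffer: Hepes pH 7.5, 250mM NaCl, 1uM ZnCl2, 100 uM TCEP, 5 mM 2-mercaptoethanol.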
# Potency means the concentration at half of the fitted maximal effect.
row,SMILES,Potency
1,N#CCCn1c(=O)c(-c2ccc(Cl)cc2)nc2cnc(OCc3ccccc3)nc21,> 20 µM
2,N#Cc1cccc(NC(=O)N2CCCC3(CCN(C(=O)c4ccncc4)CC3)C2)c1,> 20 µM
3,O=C(c1cc(C(F)(F)F)cc(C(F)(F)F)c1)N1CCC[C@@]2(CCN(c3ccccc3)C2)C1,> 20 µM
4,COc1ccc(CNc2nc(-c3ccccc3OC)nc3ccccc23)c(OC)c1,> 20 µM
5,COc1ccc(Oc2ncc3nc(-c4cccs4)c(=O)n(Cc4cccs4)c3n2)cc1,> 20 µM
6,COc1ccccc1CN1CC[C@@]2(CCCN(S(=O)(=O)c3ccccc3)C2)C1,> 20 µM
7,COc1ccc(Oc2ncc3ncc(=O)n(Cc4cccs4)c3n2)cc1,> 20 µM
8,COc1cccc(-c2ccc3ncnc(N(C)Cc4ccco4)c3c2)c1,> 20 µM
9,O=c1c(CCc2ccccc2)nc2cnc(N3CCNCC3)nc2n1CCc1ccccc1,> 20 µM
10,CS(=O)(=O)N1CCC[C@@]2(CCN(C(=O)Nc3ccccc3)C2)C1,> 20 µM
11,CS(=O)(=O)Nc1cccc(-c2cc(NCc3ccccc3)ncn2)c1,> 20 µM
12,O=C(c1csnn1)N1CCC2(CC1)CN(c1ccccn1)C2,> 20 µM
13,O=C(Nc1cccc(F)c1)N1CC[C@@]2(CCCN(C(=O)c3cnccn3)C2)C1,> 20 µM
14,COc1ccc2[nH]cc(CCNc3ncncc3-c3ccccc3C)c2c1,> 20 µM
15,O=c1c(-c2ccc(Cl)cc2)nc2cncnc2n1Cc1ccccc1Cl,> 20 µM
16,Cc1noc(C)c1C(=O)N1CCC2(CC1)CN(Cc1cc(C(F)(F)F)cc(C(F)(F)F)c1)C2,> 20 µM
17,CN(C)c1ncc2nc(-c3cccs3)c(=O)n(C)c2n1,> 4 µM
18,CC(=O)NCCNc1nc(-c2ccccc2C)nc2ccccc12,> 20 µM
19,Cn1cccc1C(=O)N1CCC2(CCCN(Cc3ccccc3)C2)CC1,> 20 µM
20,COc1cccc(Cn2c(=O)cnc3cncnc32)c1,> 20 µM

row,SMILES,Potency
1,CN(C)c1nc(-c2ccc3c(c2)OCO3)nc2ccccc12,> 20 µM
2,Cc1noc(C)c1-c1ccc2ncnc(N(C)C)c2c1,> 20 µM
3,Cc1cccc(CNc2ncncc2-c2ccccc2CN(C)C)c1,> 20 µM
4,COc1ccccc1CCn1c(=O)c(-c2cc(F)cc(F)c2)nc2cncnc21,> 20 µM
5,Cn1cccc1C(=O)N1CCC2(CC1)CCN(c1ccccn1)CC2,> 20 µM
6,COCC(=O)N1CCC2(CCCN(C(=O)Nc3cccc(C#N)c3)C2)CC1,> 20 µM
7,CN(C)c1ncc2nc(-c3cccs3)c(=O)n(CCC#N)c2n1,0.319 µM (active)
8,CS(=O)(=O)N1CCC[C@@]2(CCN(Cc3ccccc3)C2)C1,> 20 µM
9,Cc1cccc(CNc2cc(-c3cccnc3)ncn2)c1,> 20 µM
10,COc1ccc(-c2nc3cnc(Nc4cccc(OC)c4)nc3n(Cc3cccs3)c2=O)cc1,0.247 µM (active)
11,COc1ccc2[nH]cc(CCNc3cc(-c4ccc(C(=O)N(C)C)cc4)ncn3)c2c1,> 20 µM
12,CNc1nc(-c2ccccc2CN(C)C)nc2ccccc12,> 20 µM
13,Cc1noc(C)c1C(=O)N1CCC2(CCCN(Cc3ccc(C#N)cc3)C2)CC1,> 20 µM
14,O=c1c(-c2ccc(Cl)cc2)nc2cnc(Nc3ccccc3)nc2n1C[C@H]1CCCO1,0.219 µM (active)
15,CC(=O)N1CCC2(CCCN(C(c3ccccc3)c3ccccc3)C2)CC1,> 20 µM
16,Cc1nc2cnc(N3CCN(C)CC3)nc2n(C)c1=O,> 20 µM
17,N#Cc1cccc(NC(=O)N2CCCC3(CCN(C(=O)c4ccco4)CC3)C2)c1,> 4 µM
18,Cc1ccccc1-c1cncnc1N(C)Cc1ccco1,> 20 µM
19,COc1ccc(CNc2ncncc2-c2cccc(NS(C)(=O)=O)c2)c(OC)c1,> 20 µM
20,COCCn1c(=O)c(-c2ccccc2)nc2cnc(Oc3ccc(OC)cc3)nc21,> 20 µM
